According to PubChem BioAssay (NCI):
Compounds without any hit were thinned out: in the full panel of roughly 83,000, 20% have a hit.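 Percent growth is the endpoint: 0 to 100 indicates growth inhibition (40 means 60% inhibition), 0 means no net growth, and negative values indicate cell death.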 A number with no mark means an inactive call. The source made the active and inactive calls. How the source made its calls: active means growth percent below 10; inactive means the rest.

How the values were obtained:
Test in all cases: NCI-60 one-dose screen, 48 h (100 = growth as untreated, 0 = no growth, -100 = all killed)
[1] = test system: DU-145 prostate; conditions: 10 µM
[2] = test system: K-562 leukemia; conditions: 10 µM
[3] = test system: MALME-3M melanoma; conditions: 10 µM
[4] = test system: MDA-MB-231 breast; conditions: 10 µM
[5] = test system: RXF 393 renal; conditions: 10 µM
[6] = test system: SF-268 CNS; conditions: 10 µM
[7] = test system: SF-295 CNS; conditions: 10 µM
[8] = test system: SF-539 CNS; conditions: 10 µM
[9] = test system: UACC-257 melanoma; conditions: 10 µM
[10] = test system: M14 melanoma; conditions: 10 µM
[11] = test system: HCT-15 colon; conditions: 10 µM
[12] = test system: HT29 colon; conditions: 10 µM
[13] = test system: SNB-75 CNS; conditions: 10 µM
[14] = test system: SNB-19 CNS; conditions: 10 µM
[15] = test system: PC-3 prostate; conditions: 10 µM
[16] = test system: SK-MEL-5 melanoma; conditions: 10 µM
[17] = test system: UACC-62 melanoma; conditions: 10 µM unless noted
[18] = test system: SK-MEL-28 melanoma; conditions: 10 µM
[19] = test system: LOX IMVI melanoma; conditions: 10 µM

Row | Structure (SMILES) | growth [1] | growth [2] | growth [3] [%] | growth [4] [%] | growth [5] [%] | growth [6] [%] | growth [7] [%] | growth [8] [%] | growth [9] [%] | growth [10] [%] | growth [11] [%] | growth [12] | growth [13] [%] | growth [14] [%] | growth [15] [%] | growth [16] [%] | growth [17] | growth [18] [%] | growth [19] [%]
1 | O=S(=O)(O)c1cc(O)c2c(N=Cc3ccccc3O)c(S(=O)(=O)O)ccc2c1 | 109% | 96.7% | 97.9 | 127 | 105 | 102 | 81.9 | 94.3 | 111 | 94.4 | 99.9 | 103% | 93.4 | 108 | 95.5 | 103 | 113% | 114 | –
2 | OCc1ccc(-c2ccc(-c3ccc(CO)s3)o2)s1 | 6.59% (active) | -3.52% (active) | 78.1 | 98.8 | 57 | 73.4 | 13.6 | 43.8 | 32.5 | 87.6 | 51 | -26.5% (active) | 58.8 | 78.4 | 73.1 | 60.6 | -35% (active) | – | 73.2
3 | C=CC(O)CCC (centres undefined) | 112% | 104% | 106 | 106 | 121 | 107 | 91.1 | 102 | 90.3 | 106 | 98 | 99.7% | 95.7 | 100 | 90 | 107 | 95.9% | 98.3 | 98.6
4 | CC1(C)OC(=O)C(c2ccsc2)C(=O)O1 | 107% | 107% | 112 | 111 | 107 | 99.6 | 108 | 98.9 | 104 | 106 | 109 | 100% | 92.5 | 108 | 85 | 101 | 105% | 115 | 88.8
